Data from PMC11447256.

Legend:
Coatomer subunit gamma-1 = Coatomer subunit gamma-1 (UniProt Q9Y678); experiment: cross-linking mass spectrometry
[1] = target: T-complex protein 1 subunit delta (UniProt P50991); experiment: co-fractionation; cross-linking mass spectrometry
Protein S100-A10 = Protein S100-A10 (UniProt P60903); experiment: cross-link between two proteins; cross-linking mass spectrometry
[2] = target: Phosphoglycerate kinase 2 (UniProt P07205); experiment: co-fractionation; co-fractionation; cross-linking mass spectrometry
[3] = target: 26S proteasome non-ATPase regulatory subunit 5 (UniProt Q16401); experiment: cross-link between two proteins; cross-linking mass spectrometry; two-hybrid or complementation screen
26S proteasome non-ATPase regulatory subunit 5, sequence (Q16401 whole entry): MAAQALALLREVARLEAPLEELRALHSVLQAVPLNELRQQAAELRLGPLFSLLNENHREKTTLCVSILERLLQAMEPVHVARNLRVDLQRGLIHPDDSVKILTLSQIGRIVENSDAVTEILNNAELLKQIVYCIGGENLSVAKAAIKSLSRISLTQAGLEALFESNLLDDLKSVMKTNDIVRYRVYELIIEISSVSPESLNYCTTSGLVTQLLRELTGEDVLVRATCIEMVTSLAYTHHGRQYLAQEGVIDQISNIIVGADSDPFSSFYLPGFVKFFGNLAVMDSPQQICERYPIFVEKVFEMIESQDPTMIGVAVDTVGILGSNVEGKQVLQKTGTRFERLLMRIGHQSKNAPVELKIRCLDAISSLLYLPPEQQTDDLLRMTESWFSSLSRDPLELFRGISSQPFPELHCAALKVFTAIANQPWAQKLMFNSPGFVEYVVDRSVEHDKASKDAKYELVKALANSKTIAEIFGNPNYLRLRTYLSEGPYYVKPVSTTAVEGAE

Coatomer subunit gamma-1, sequence (Q9Y678 whole entry): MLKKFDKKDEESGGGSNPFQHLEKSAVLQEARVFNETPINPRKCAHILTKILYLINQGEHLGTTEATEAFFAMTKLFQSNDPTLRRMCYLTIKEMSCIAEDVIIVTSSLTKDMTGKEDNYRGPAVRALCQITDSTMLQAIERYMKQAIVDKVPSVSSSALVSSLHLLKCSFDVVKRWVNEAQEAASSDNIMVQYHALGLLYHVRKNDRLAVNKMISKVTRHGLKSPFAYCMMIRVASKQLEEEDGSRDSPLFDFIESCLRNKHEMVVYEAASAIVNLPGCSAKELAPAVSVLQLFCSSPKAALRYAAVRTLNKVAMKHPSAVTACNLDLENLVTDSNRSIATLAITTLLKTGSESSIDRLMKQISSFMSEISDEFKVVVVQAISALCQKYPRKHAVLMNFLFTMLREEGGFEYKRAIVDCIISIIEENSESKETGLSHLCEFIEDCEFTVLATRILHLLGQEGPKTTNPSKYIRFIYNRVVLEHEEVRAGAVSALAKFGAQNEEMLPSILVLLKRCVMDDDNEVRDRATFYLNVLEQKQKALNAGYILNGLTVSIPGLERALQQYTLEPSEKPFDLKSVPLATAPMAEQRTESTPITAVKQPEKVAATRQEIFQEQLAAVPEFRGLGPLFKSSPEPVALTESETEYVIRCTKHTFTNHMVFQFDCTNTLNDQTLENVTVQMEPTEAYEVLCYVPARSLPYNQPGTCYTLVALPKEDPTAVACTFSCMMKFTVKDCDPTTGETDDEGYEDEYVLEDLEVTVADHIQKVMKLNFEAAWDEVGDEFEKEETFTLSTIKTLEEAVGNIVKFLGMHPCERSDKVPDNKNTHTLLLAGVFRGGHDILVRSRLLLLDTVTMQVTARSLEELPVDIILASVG
Phosphoglycerate kinase 2, sequence (P07205 whole entry): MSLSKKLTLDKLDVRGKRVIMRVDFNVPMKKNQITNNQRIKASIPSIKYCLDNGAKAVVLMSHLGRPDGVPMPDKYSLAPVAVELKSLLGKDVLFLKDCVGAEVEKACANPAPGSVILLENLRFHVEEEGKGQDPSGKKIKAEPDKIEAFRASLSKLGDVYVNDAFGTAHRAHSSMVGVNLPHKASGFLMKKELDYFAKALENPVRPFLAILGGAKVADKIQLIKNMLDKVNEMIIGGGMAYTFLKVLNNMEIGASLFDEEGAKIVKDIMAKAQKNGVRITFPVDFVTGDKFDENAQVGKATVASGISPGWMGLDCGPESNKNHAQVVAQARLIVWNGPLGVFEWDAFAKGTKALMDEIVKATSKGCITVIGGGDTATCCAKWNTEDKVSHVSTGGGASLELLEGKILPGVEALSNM
T-complex protein 1 subunit delta, sequence (P50991 whole entry, stated change not applied, one chain of several): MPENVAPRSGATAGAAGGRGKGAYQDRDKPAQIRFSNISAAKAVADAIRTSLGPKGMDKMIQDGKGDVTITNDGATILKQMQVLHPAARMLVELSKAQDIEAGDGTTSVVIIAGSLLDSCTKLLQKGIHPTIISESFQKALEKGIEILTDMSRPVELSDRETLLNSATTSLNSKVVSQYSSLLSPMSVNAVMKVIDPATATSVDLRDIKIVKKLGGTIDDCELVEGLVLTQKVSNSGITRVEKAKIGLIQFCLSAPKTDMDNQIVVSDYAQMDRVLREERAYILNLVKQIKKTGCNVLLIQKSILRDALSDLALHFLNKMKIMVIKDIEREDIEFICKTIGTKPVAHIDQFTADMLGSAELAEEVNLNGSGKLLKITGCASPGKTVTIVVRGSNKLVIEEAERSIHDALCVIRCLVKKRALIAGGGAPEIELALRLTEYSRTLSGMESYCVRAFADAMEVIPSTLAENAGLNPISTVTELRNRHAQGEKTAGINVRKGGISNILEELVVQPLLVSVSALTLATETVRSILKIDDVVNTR
Protein S100-A10, sequence (P60903 whole entry): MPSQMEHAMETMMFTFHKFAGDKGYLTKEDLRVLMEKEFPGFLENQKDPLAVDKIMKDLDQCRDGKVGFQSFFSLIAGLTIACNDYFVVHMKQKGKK

Substance: Coatomer subunit beta, P53618
- listed as a hit (Coatomer subunit gamma-1): yes

Substance: T-complex protein 1 subunit gamma, P49368
- listed as a hit [1]: yes

Substance: Putative annexin A2-like protein, A6NMY6
- listed as a hit (Protein S100-A10): yes

Substance: Phosphoglycerate kinase 1, P00558
- listed as a hit [2]: yes

Substance: 26S proteasome regulatory subunit 7, P35998
- listed as a hit [3]: yes
